About 83,000 compounds went through this panel and 20% of them were active in at least one assay; those are over-represented in the sample as a whole.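 Testing used 96-well plates and a 48-hour single-concentration exposure. Example: -40 means 40% of the starting cells died.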 A number with no mark means an inactive call. Calls of active or inactive are those of the source. Rule for the calls: active = growth percent below 10; inactive = the rest.

The test system of this assay is CAKI-1 renal. Kind of assay: NCI-60 one-dose screen, 48 h (100 = growth as untreated, 0 = no growth, -100 = all killed). The following applies: 10 µM unless noted.
As to `CC/C(=C(/c1ccc(Cl)cc1)c1ccc(OCCN2CCCC2)cc1)c1ccc(OC)cc1`, the growth was 82%.

In the case of `c1cc2[nH]ncc2cc1-c1nc2ccc3[nH]ncc3c2c2c1CCCC2`, the growth is 9.5% (active).

As for `O=C(/C=C/c1ccc(Cl)cc1)c1cccc(Nc2nc(Nc3ccccc3)nc(Nc3ccccc3)n2)c1`, the growth was 83.6%.

In the case of `N#Cc1nc(-c2ccccc2)oc1S(=O)(=O)N1CCOCC1`, the growth was 66.9%.

As to `O=C1Nc2ccccc2/C1=C\c1nc(-c2ccccc2)n2ccccc12`, the growth is 76.5%.

For the molecule `O=C(COc1ccc(-c2nc3ccccc3[nH]2)cc1)N=Nc1c(O)[nH]c2ccc(Cl)cc12`, the growth was 93.9%.

Consider `COc1ccc(NC(=O)c2sc3nc(C)c(C(=O)/C=C/c4cccc(OC)c4)cc3c2N)cc1`, for which the growth is 32.9%.

In the case of `COc1cnc2c(c1)C(=O)c1c-2n(CCCNCCO)c(=O)c2ccncc12`, the growth was 28.7%.

With `O=C(Nc1nc2ccc(F)cc2s1)c1cccnc1Nc1ccc(Cl)cc1`, the growth is 20.2%.

For the molecule `N#CC1C=CN(CC(N)=O)c2ccc3cccnc3c21` (centres undefined), the growth was 91.2%.

For the molecule `COc1ccc(-c2nc3c(c(-c4ccccc4)nn3-c3ccccc3)c(-c3ccc(N4CCN(C)CC4)cc3)c2C#N)cc1`, the growth was 90%.

For the molecule `Cn1c(=O)c2[nH]c(N/N=C/c3ccccc3Br)nc2n(C)c1=O`, the growth was 93.4%.

Regarding `O=C(Nc1ccc(NC(=O)c2cc(=O)[nH]c3ccccc23)cc1)Nc1cccc(C(F)(F)F)c1`, the growth was 71.5%.

For `O=C1C(Cl)=C(Oc2ccccc2)C(=O)c2ccccc21`, the growth is 76.9%.

The values above are taken from PubChem BioAssay (NCI).
